From the supplement of paper PMC10127200
Structures can show the parent of a compound that is named as a salt.

Legend:
Test in all cases: Euclidean distance of Cell Painting phenotypic profile (signed KS, 77 features) to DMSO centroid (dimensionless distance); 5 or 10 uM (library dependent); higher = stronger phenotypic change vs DMSO (phenoactivity)
Conditions in all cases: 48 h
786-O = test system: 786-O
Outline: (§1)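 Library compounds were applied at 10 or 5 uM, depending on the library, with 0.1% DMSO final, for 48 h to five cancer lines and a healthy fibroblast line. After staining, cells were imaged confocally at 20X across 9 fields per well, and Harmony extracted 77 features, each scored as a signed Kolmogorov-Smirnov statistic against vehicle wells on the same plate. Phenoactivity is the Euclidean distance between each profile and the median vehicle profile, with profiles first plate-position corrected, correlation-weighted and averaged over replicates at the top dose.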

A549 = test system: A549
Outline: as §1

DU145 = test system: DU145
Outline: as §1

FB = test system: FB
Outline: as §1

HEPG2 = test system: HEPG2
Outline: as §1

OVCAR4 = test system: OVCAR4
Outline: as §1

Row | Compound | Euclidean distance (786-O) | Euclidean distance (A549) | Euclidean distance (DU145) | Euclidean distance (FB) | Euclidean distance (HEPG2) | Euclidean distance (OVCAR4)
1 | c1cnc(N2CCN(Cc3ccc4c(c3)OCO4)CC2)nc1 [Piribedil] | 1.19 | 0.769 | 1.21 | 1.05 | 0.645 | 0.899
2 | Cn1cc(-c2ccc(S(=O)(=O)n3ccc(/C=C/C(=O)Nc4ccccc4N)c3)cc2)cn1 | 2.25 | 2.63 | 2.82 | 2.84 | 3.21 | 3.37
3 | CN(CCN1CCC(OC(=O)Nc2ccccc2-c2ccccc2)CC1)C(=O)c1ccc(CN2CCC(C(N)=O)CC2)cc1 [Revefenacin] | 1.01 | 1.27 | 1.01 | 1.33 | 1.25 | 1.44
4 | CCCCCCCCCCCC1=C(O)C(=O)C=C(O)C1=O [Embelin] | 1.85 | 1.18 | 1.4 | 1.6 | 1.16 | 1.88
5 | Cc1ccccc1N1C(=O)c2cc(S(N)(=O)=O)c(Cl)cc2NC1C (stereo not drawn) [Metolazone] | 1.06 | 0.914 | 1.26 | 0.909 | 0.715 | 1.05
6 | CC(=O)Nc1ccc(C(=O)Nc2ccccc2N)cc1 [CI994 (Tacedinaline)] | 1.29 | 1.67 | 1.56 | 2.76 | 1.83 | 1.94
7 | CC(C)(Oc1ccc(C2CC2(Cl)Cl)cc1)C(=O)O (stereo not drawn) [Ciprofibrate] | 1.02 | 0.831 | 0.853 | 0.589 | 0.698 | 1.05
8 | CC(C)(C)NS(=O)(=O)c1cncc(-c2cc(F)c3nc(N)nn3c2)c1 | 0.676 | 0.836 | 1.2 | 1.61 | 0.94 | 1.09
9 | Oc1c(Br)cc(Br)c2cccnc12 [Broxyquinoline] | 0.96 | 0.988 | 1.01 | 1.03 | 0.735 | 0.981
10 | COc1cc2ncc(-c3ccccc3)nc2cc1OC [Tyrphostin AG 1296] | 1.46 | 1.34 | 1.58 | 1.3 | 1.42 | 1.6
11 | O=C(Nc1ccc(OC(F)(F)F)cc1)c1sccc1NCc1ccnc2ccccc12 | 1.19 | 2.11 | 1.25 | 1.38 | 0.977 | 1.41
12 | O=C(NC1CCN(CCCCC2(C(=O)NCC(F)(F)F)c3ccccc3-c3ccccc32)CC1)c1ccccc1-c1ccc(C(F)(F)F)cc1 [Lomitapide Mesylate] | 5.45 | 4.4 | 6.1 | 5.88 | 5.29 | 5.65
13 | Nc1ccn([C@H]2CC[C@@H](CO)O2)c(=O)n1 [Zalcitabine] | 1.06 | 0.768 | 1.6 | 0.942 | 2.07 | 1.13
14 | O=S(=O)(O)CCSSCCS(=O)(=O)O [Dimesna] | 0.983 | 1.01 | 1.18 | 1.16 | 0.803 | 1.13
15 | CC(C)Cc1ccc([C@@H](C)C(=O)NS(C)(=O)=O)cc1 [Reparixin (Repertaxin)] | 1.16 | 0.942 | 0.933 | 1.09 | 1.25 | 1.04
16 | CC(C)/N=c1\cc2n(-c3ccc(Cl)cc3)c3ccccc3nc-2cc1Nc1ccc(Cl)cc1 [Clofazimine] | 1.02 | 1.1 | 0.808 | 1.7 | 0.662 | 1.05
17 | C[C@H]1CO[C@@H]2Cn3cc(C(=O)NCc4ccc(F)cc4F)c(=O)c(O)c3C(=O)N12 | 1.14 | 1.26 | 0.669 | 0.944 | 0.626 | 0.809
18 | Cc1ccc(S(=O)(=O)Cc2nc(-c3ccc(C(=O)NCc4cccnc4)cc3)oc2C)cc1 | 3.04 | 2.65 | 2.6 | 1.11 | 1.68 | 2.14
19 | COc1cc(/C=C/C(=O)N2CCN(CC(=O)N3CCCC3)CC2)cc(OC)c1OC [Cinepazide maleate] | 1.21 | 0.96 | 1.04 | 1.16 | 0.337 | 1.41
20 | O=C(Nc1nc2cccc(-c3ccc(CN4CCS(=O)(=O)CC4)cc3)n2n1)C1CC1 [Filgotinib (GLPG0634)] | 0.844 | 0.922 | 1.29 | 1.45 | 2.21 | 1.22
21 | CCOc1cc([C@@H](CS(C)(=O)=O)N2C(=O)c3cccc(NC(C)=O)c3C2=O)ccc1OC | 1.2 | 0.481 | 1.78 | 0.934 | 0.783 | 0.611
22 | CSc1ccc2c(c1)N(CCC1CCCCN1C)c1ccccc1S2 (stereo not drawn) [Thioridazine hydrochloride] | 2.83 | 2.98 | 2.37 | 3.14 | 3.33 | 2.62
23 | Oc1cc(O)cc(/C=C/c2ccc(O)c(O)c2)c1 [Piceatannol] | 0.759 | 1.05 | 0.992 | 1.3 | 2.04 | 0.83
24 | O=S(=O)(c1cccc2cnccc12)N1CCCNCC1 [Fasudil (HA-1077) HCl] | 1.52 | 0.649 | 1.94 | 0.846 | 1.28 | 0.851

Row | Compound | Euclidean distance (786-O) | Euclidean distance (A549) | Euclidean distance (DU145) | Euclidean distance (FB) | Euclidean distance (HEPG2) | Euclidean distance (OVCAR4)
25 | CC(C[N+](C)(C)C)OC(N)=O (stereo not drawn) [Bethanechol chloride] | 1.22 | 0.995 | 0.866 | 0.979 | 1.03 | 0.949
26 | Clc1ccc(CSC(Cn2ccnc2)c2ccc(Cl)cc2Cl)cc1 (stereo not drawn) [Sulconazole Nitrate] | 1.3 | 1.23 | 1.07 | 0.983 | 1.1 | 1.31
27 | CN1CCC(=C2c3ccccc3CCc3sccc32)CC1 [Pizotifen Malate] | 1.65 | 1.87 | 2.14 | 2.2 | 1.73 | 1.29
28 | CCCCCOc1ccc(-c2cc(-c3ccc(C(=O)N[C@H]4C[C@@H](O)[C@@H](O)NC(=O)[C@@H]5[C@@H](O)[C@@H](C)CN5C(=O)[C@H]([C@H](O)CC(N)=O)NC(=O)[C@H]([C@H](O)[C@@H](O)c5ccc(O)c(OS(=O)(=O)O)c5)NC(=O)[C@@H]5C[C@@H](O)CN5C(=O)[C@H]([C@@H](C)O)NC4=O)cc3)no2)cc1 [Micafungin Sodium] | 1.25 | 1.24 | 1.1 | 1.25 | 1.15 | 1.27
29 | FCOC(C(F)(F)F)C(F)(F)F [Sevoflurane] | 1.15 | 0.865 | 0.847 | 0.867 | 0.827 | 1.51
30 | Cc1ccccc1C(OCCN(C)C)c1ccccc1 (stereo not drawn) [Orphenadrine Citrate] | 1.08 | 0.794 | 1.23 | 0.881 | 2.08 | 1.07
31 | CC(C)(C(=O)O)c1ccc(C(O)CCCN2CCC(C(O)(c3ccccc3)c3ccccc3)CC2)cc1 (stereo not drawn) [Fexofenadine HCl] | 1.52 | 0.838 | 0.779 | 0.629 | 0.305 | 1.91
32 | CCC[C@H](N[C@@H](C)C(=O)N1[C@H](C(=O)O)C[C@@H]2CCCC[C@@H]21)C(=O)OCC [Perindopril Erbumine] | 1.37 | 0.943 | 1.24 | 0.906 | 1.41 | 0.854
33 | N=C1CCCN1Cc1[nH]c(=O)[nH]c(=O)c1Cl [Tipiracil hydrochloride] | 1.02 | 0.947 | 0.925 | 1.05 | 0.343 | 0.676
34 | CNC(CC(=O)O)C(=O)O [NMDA (N-Methyl-D-aspartic acid)] | 0.691 | 1.26 | 0.677 | 0.867 | 0.901 | 0.706
35 | CC1=C(C(=O)O)N2C(=O)[C@@H](NC(=O)[C@H](N)C3=CCC=CC3)[C@H]2SC1 [Cephradine monohydrate] | 1.65 | 0.779 | 2.12 | 0.776 | 0.698 | 0.618
36 | COc1ccc(CN2C3CC2CN(c2ccc(-c4cc(OCC(C)(C)O)cn5ncc(C#N)c45)cn2)C3)cn1 [Selpercatinib (LOXO-292. ARRY-192)] | 0.919 | 2.72 | 0.961 | 1.56 | 0.545 | 1.15
37 | CNS(=O)(=O)CCc1ccc2[nH]cc(C3CCN(C)CC3)c2c1 [Naratriptan] | 1.48 | 0.741 | 1.01 | 0.996 | 0.943 | 1.33
38 | COC(=O)c1ccc2c(c1)NC(=O)/C2=C(\Nc1ccc(N(C)C(=O)CN2CCN(C)CC2)cc1)c1ccccc1 [Nintedanib (BIBF 1120)] | 3.7 | 4.29 | 2.53 | 4.05 | 2.66 | 3.01
39 | CN1CCN(CCOc2cc(OC3CCOCC3)c3c(Nc4c(Cl)ccc5c4OCO5)ncnc3c2)CC1 [Saracatinib (AZD0530)] | 3.22 | 3.83 | 1.78 | 3.97 | 1.98 | 3.34
40 | COC(=O)N[C@H](C(=O)N1CCC[C@H]1C(=O)Nc1ccc([C@@H]2CC[C@@H](c3ccc(NC(=O)[C@@H]4CCCN4C(=O)[C@@H](NC(=O)OC)C(C)C)cc3)N2c2ccc(C(C)(C)C)cc2)cc1)C(C)C [Ombitasvir (ABT-267)] | 1.9 | 1.76 | 1.29 | 1.1 | 1.24 | 1.26
41 | CN(C)CCN1C(=O)c2cccc3cc(N)cc(c23)C1=O [Amonafide] | 3.45 | 4 | 2.47 | 3.29 | 4.06 | 3.48
42 | CCCCC(=O)O[C@H]1CC[C@H]2[C@@H]3CCc4cc(O)ccc4[C@H]3CC[C@]12C [Estradiol valerate] | 1.37 | 0.77 | 1.17 | 0.885 | 0.621 | 1.21
43 | CN(C)Cc1c(C(=O)NCCOc2ccc(C(=O)NO)cc2)oc2ccccc12 | 2.9 | 4.31 | 3.96 | 3.8 | 4.14 | 3.47
44 | Cc1onc(-c2ccccc2)c1C(=O)N[C@@H]1C(=O)N2[C@@H]1SC(C)(C)[C@@H]2C(=O)O [Oxacillin sodium monohydrate] | 1.39 | 1.09 | 1.47 | 1.11 | 0.665 | 1.37
45 | O=c1[nH]cnc2c1ncn2[C@H]1CC[C@@H](CO)O1 [Didanosine] | 1.21 | 1.3 | 1.12 | 0.891 | 0.649 | 0.793
46 | O[C@@H](COc1cccc2ncccc12)CN1CCN(C2c3ccccc3[C@@H]3[C@H](c4ccccc42)C3(F)F)CC1 (stereo partly drawn) | 1.12 | 1.33 | 0.754 | 0.764 | 0.675 | 1.43
47 | Cc1nc(C)c(Cl)c(O)c1Cl [Clopidol] | 0.853 | 1.1 | 0.432 | 1.15 | 0.83 | 1.61
48 | CSCC[C@H](N)C(=O)O [L-methionine] | 1.08 | 0.829 | 1.25 | 0.928 | 0.685 | 1.71
